In PubChem BioAssay AID1053125 (Broad Institute, 2014):
Potency and affinity values are given separately. The source made the active and inactive calls.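 The calls were made as follows: active = viability loss whose fitted half-maximal concentration is at most twice the top valid tested dose; inconclusive = flat curve with 30 to 70% loss, or poor fit; inactive = the rest.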

assay: viability loss in HepG2 liver cells – cell-based, ATP luminescence, cherry-pick, set 6, cytotoxicity control, dose response (AID 1053125); conditions: ATP luminescence (CellTiter-Glo), 72 h; series mostly up to 26 µM;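 also: negative values mean loss of viability signal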

| SMILES | outcome |
| --- | --- |
| COc1ccc(C(=O)Oc2cc(N)n(S(=O)(=O)c3ccccc3)n2)cc1 | inactive |
| CCOc1ccc(NC(=O)CN(C)C(=O)CCCNC(=O)c2ccc(Cl)cc2)cc1OCC | inactive |
| Cc1c(C=O)c2ccccn2c1C(=O)c1cccs1 | inactive |
| CNNC(=S)NC1CC2CC1C1C=CCC21 (stereo not drawn) | inactive |
| CC(C)CCN1C(=O)c2cccc3c(N)ccc(c23)C1=O | inactive |
| Nn1c(SCC(=O)N2CCCC2)nnc1-c1cccs1 | inactive |
| Cc1cccn2c(=O)c3cc(C(=O)NCCc4ccccc4)c(=N)n(CCCn4ccnc4)c3nc12 | inactive |
| O=C(NCc1nnnn1-c1ccc(Cl)cc1)C1CC(=O)N(c2ccc(F)cc2)C1 (stereo not drawn) | inactive |
| COCCNC(=O)c1cc2c(=O)n3cccc(C)c3nc2n(Cc2ccncc2)c1=N | inactive |
| Cc1cc(OC(=O)c2ccccc2Cl)ccc1N1C(=O)CCC1=O | inactive |
| CC(=O)c1cccc(-c2ccnc3c2CC(C(=O)NCc2ccc(F)c(F)c2)O3)c1 (stereo not drawn) | inactive |
| CN1CCc2c(sc(NC(=O)Cc3ccccc3)c2C#N)C1 | inactive |
| O=C(NCc1ccc(F)cc1)C1CCCN1C(=O)Nc1cccc(F)c1 (stereo not drawn) | inactive |
| CCc1nc2ccc(C(=O)NCCc3c[nH]c4ccccc34)cn2c1N(C=O)CCC(C)C | inactive |
| Cc1cccn2c(=O)c(/C=C(\C#N)C(=O)NC3CCS(=O)(=O)C3)c(N3CCC(C(N)=O)CC3)nc12 (stereo not drawn) | inactive |
| CCc1nnc(NC(=O)c2ccc(-c3ccccc3F)o2)s1 | inactive |
| O=C(Cc1csc(-c2ccccc2)n1)NCc1ccccc1F | inactive |
| COCCn1c(=N)c(S(=O)(=O)c2ccc(F)cc2)cc2c(=O)n3ccccc3nc21 | inactive |
